Source: PubChem
HSP90 refold inh: inhibitors of HSP90 luciferase refolding in rabbit reticulocyte lysate; luciferase refolding luminescence, 3 h; 290,000 tested, 0.91% active; inhibition, % at 5.6 µM;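 active means inhibition above the screen-wide mean plus 3 SD, computed separately per campaign, cut at about 16% in these data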;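 further: 0% = DMSO wells and 100% = 60 µM geldanamycin wells; inhibitors lower the luminescence because luciferase stays unfolded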
NALP1 inh: NALP1 inhibition; S. cerevisiae NALP1/ASC/caspase-1 growth, X-gal OD620, 72 h; inhibition, % at 10 µM; 280,000 tested, 0.61% active; AID 2071; in the data active means inhibition mostly above about 24%, no sharp cut-off; inactive means mostly below about 32%
HSF1 inh: HSF1 inhibition. NIH3T3-HGL HSE-luciferase, MG132-induced, luminescence 8 h; hits give low values. activity change, negative = inhibition, % at 7.5 µM (by protocol). 300,000 tested, 0.77% active. AID 2098;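 active means more than half of replicate wells show activity change below -50%, luminescence cut by over half; inconclusive means some wells, but at most half, below -50%; inactive means no replicate well below -50%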;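 further: luciferase reports HSF-1 transcriptional activity via heat shock element; 0% = median of DMSO wells and -100% = zero luminescence signal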
Hsp70 act: transcriptional activators of Hsp70. 200,000 tested, 0.04% active. activation, % at 10 µM. AID 1203. HeLa Hsp70 promoter luciferase reporter, luminescence; scaled: vehicle 0, proteasome-inhibitor control 100%;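 active means activation above the mean across all tested compounds plus 3 SD, cutoff set per campaign, cut at about 5.5% in these data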;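 further: 100% = MG132 at 30 µM as the positive control and 0% = DMSO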
p-CIP stab down: compounds decreasing mouse p/CIP protein stability. Q05BA5. F442A p/CIP-EGFP cells, EGFP fluorescence, 16 h. decrease of EGFP signal, % at 10 µM. 290,000 tested, 0.01% active. AID 1984;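 active means EGFP signal decrease of at least 30% at 10 µM or well 3 SD below plate mean, unless failing retest; inactive means the rest, including hits failing retest or dose response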
Target sequence (Q05BA5 1-1403): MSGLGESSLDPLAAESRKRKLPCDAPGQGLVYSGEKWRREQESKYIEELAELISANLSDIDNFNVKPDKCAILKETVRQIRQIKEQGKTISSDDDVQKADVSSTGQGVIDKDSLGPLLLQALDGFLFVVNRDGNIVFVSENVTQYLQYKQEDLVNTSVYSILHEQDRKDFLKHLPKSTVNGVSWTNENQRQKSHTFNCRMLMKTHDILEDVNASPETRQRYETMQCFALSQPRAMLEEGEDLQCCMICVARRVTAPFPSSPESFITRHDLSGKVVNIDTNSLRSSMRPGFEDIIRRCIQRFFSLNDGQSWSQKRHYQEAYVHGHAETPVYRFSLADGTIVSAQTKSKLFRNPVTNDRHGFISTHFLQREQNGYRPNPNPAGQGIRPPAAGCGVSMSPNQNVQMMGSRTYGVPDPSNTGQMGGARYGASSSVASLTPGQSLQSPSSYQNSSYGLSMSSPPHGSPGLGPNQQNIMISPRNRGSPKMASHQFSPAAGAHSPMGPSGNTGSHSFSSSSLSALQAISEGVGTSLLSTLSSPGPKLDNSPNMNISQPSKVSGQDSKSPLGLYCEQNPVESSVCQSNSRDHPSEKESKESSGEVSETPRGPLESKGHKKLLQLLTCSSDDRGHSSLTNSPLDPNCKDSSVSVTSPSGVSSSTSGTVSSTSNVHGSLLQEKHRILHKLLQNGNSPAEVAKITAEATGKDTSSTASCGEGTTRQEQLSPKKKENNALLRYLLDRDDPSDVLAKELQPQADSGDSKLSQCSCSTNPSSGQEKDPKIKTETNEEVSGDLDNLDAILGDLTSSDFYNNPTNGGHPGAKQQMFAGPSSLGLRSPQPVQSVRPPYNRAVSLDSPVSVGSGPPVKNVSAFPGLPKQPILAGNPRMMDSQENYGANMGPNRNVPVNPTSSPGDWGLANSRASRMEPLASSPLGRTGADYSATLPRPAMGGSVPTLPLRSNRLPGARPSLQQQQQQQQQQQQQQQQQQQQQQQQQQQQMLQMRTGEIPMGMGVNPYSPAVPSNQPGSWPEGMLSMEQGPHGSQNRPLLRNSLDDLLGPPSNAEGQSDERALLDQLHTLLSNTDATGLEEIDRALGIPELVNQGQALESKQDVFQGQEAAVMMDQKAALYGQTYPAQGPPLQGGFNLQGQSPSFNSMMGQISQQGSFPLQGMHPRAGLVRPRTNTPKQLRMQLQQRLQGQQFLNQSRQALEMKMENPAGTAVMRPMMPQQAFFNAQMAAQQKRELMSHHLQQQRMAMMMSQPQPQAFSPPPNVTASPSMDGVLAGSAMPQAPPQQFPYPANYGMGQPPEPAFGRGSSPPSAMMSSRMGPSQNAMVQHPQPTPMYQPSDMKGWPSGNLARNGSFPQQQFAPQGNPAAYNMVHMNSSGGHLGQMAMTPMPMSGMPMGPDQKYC
HSF1 activator: increases HSF-1 driven luciferase reporter signal; NIH3T3-HGL HSF-1 luciferase reporter, MG132, 8 h; 100% = twice DMSO control signal; activation, % at 9 µM; 300,000 tested, 1.7% active; AID 504408;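 active means mean replicate activation of at least 50% with a set share of replicates each reaching 50%; inconclusive means only one of those two conditions met; inactive means mean below 50% and too few replicates reaching it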;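 further: 0% = median of the neutral control wells and 100% = twice that signal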
Numbers without * were called inactive. Shown are actives, neighbours in structure and some others; about 3.8% of the full set was active somewhere.

`O=C(NCc1ccccc1F)c1ccc2c(c1)OCO2` gave HSP90 refold inh 6, NALP1 inh 21, HSF1 inh 6, Hsp70 act 0, p-CIP stab down -1 and HSF1 activator -1.
Screening Cc1ccccc1C(=O)Nc1ccccc1 returned HSP90 refold inh 3, NALP1 inh 31*, HSF1 inh 10, Hsp70 act 0, p-CIP stab down -3 and HSF1 activator 1.
Screening N/C(=N\OC(=O)c1ccc2c(c1)OCO2)c1cccc([N+](=O)[O-])c1 returned HSP90 refold inh -5, NALP1 inh 1, HSF1 inh 50, Hsp70 act 0, p-CIP stab down -14 and HSF1 activator 59*.
`O=[N+]([O-])c1cc(Cl)cc(/C=N/Nc2nc3ccccc3s2)c1O` gave HSP90 refold inh -3, NALP1 inh -11, HSF1 inh 19, Hsp70 act 0, p-CIP stab down 1 and HSF1 activator 35.
COc1ccc(CCNCC(=O)Nc2ccc(C)c(Br)c2)cc1OC was read as HSP90 refold inh -1, NALP1 inh -8, HSF1 inh 1, p-CIP stab down -4 and HSF1 activator 11.
`CCCCC1C(=O)CC[C@H]2[C@@H]1CC(=O)[C@@H]2C/C=C\CCCC(=O)O` (stereo partly drawn) gave HSP90 refold inh -1, NALP1 inh -14, HSF1 inh 40, Hsp70 act 0, p-CIP stab down 9 and HSF1 activator 72*.
N/C(=N\OC(=O)COc1ccccc1)c1ccccn1 was read as HSP90 refold inh -5, NALP1 inh 21, HSF1 inh 9, Hsp70 act 0, p-CIP stab down 0 and HSF1 activator 33.
`CC1C(=O)C(C)C(c2ccco2)NC1c1ccco1` (stereo not drawn) gave HSP90 refold inh -3, NALP1 inh 13, HSF1 inh -64*, Hsp70 act 0, p-CIP stab down 4 and HSF1 activator -71.
`Cc1ccc(NC(=S)N2CCn3cccc3C2c2cccnc2)cc1` (stereo not drawn) gave HSP90 refold inh -3, NALP1 inh 19, HSF1 inh 5, Hsp70 act 0, p-CIP stab down -9 and HSF1 activator 2.
`CCOc1ccccc1NC(=O)NC(C)c1ccncc1` (stereo not drawn) gave HSP90 refold inh -2, NALP1 inh 2, HSF1 inh 2, Hsp70 act 0, p-CIP stab down 0 and HSF1 activator -1.
`C=CCn1c(NCc2cc(C)ccc2O)nc2ccccc21` gave HSP90 refold inh -2, NALP1 inh -18, HSF1 inh 10, Hsp70 act 0, p-CIP stab down -4 and HSF1 activator 13.
COc1ccc(C(=O)CSc2[nH]c(=O)cc(C(F)(F)F)c2C#N)cc1 was read as HSP90 refold inh 0, NALP1 inh 23, HSF1 inh 3, p-CIP stab down -4 and HSF1 activator -3.
Screening Nc1c(-c2ccccc2)c(CN2CCOCC2)nn1-c1ccc(C(=O)O)cc1 returned HSP90 refold inh -1, NALP1 inh 18, HSF1 inh -2, Hsp70 act 0, p-CIP stab down -14 and HSF1 activator -4.
O=C(CCC1CCCN(C(=O)c2ccc3[nH]ccc3c2)C1)N1CCN(c2ccccn2)CC1 (stereo not drawn) was read as HSP90 refold inh 1, NALP1 inh -2, HSF1 inh 0, Hsp70 act 0, p-CIP stab down -2 and HSF1 activator 1.
`CCn1cc([N+](=O)[O-])c(C(=O)Nc2ccn(Cc3ccccc3)n2)n1` gave HSP90 refold inh 5, NALP1 inh 14, HSF1 inh -14, Hsp70 act 0, p-CIP stab down -9 and HSF1 activator -2.
For CN(C(=O)COC(=O)C(C)(C)Oc1ccc(Cl)cc1)c1c(N)n(Cc2ccccc2)c(=O)[nH]c1=O the results were HSF1 inh 6 and HSF1 activator 15.
O=C(Cc1ccc([N+](=O)[O-])cc1)OCc1c(F)cccc1Cl was read as HSP90 refold inh 0, NALP1 inh 19, HSF1 inh 39, p-CIP stab down -7 and HSF1 activator 56*.
Screening O=C(Nc1ccc2[nH]ncc2c1)c1ccccc1Br returned HSP90 refold inh 5, NALP1 inh -2, HSF1 inh 7, p-CIP stab down -7 and HSF1 activator 5.
COc1ccc(C(C(=O)NC2CCCCC2)N(C(=O)CCl)c2cccc(Cl)c2)cc1 (stereo not drawn) was read as HSP90 refold inh 1, NALP1 inh 17, HSF1 inh -90*, Hsp70 act 0, p-CIP stab down -2 and HSF1 activator -90.
Cc1ccsc1C(=O)Nc1ccc2c(c1)OCCO2 was read as HSP90 refold inh 15, NALP1 inh 36, HSF1 inh 12, Hsp70 act 0, p-CIP stab down -15 and HSF1 activator 51*.
O=C(Nc1nc2ccccc2s1)c1ccc(N2CCCCC2)c([N+](=O)[O-])c1 was read as HSP90 refold inh 13, NALP1 inh 15, HSF1 inh -22, Hsp70 act 0, p-CIP stab down -1 and HSF1 activator -33.
O=C(C[n+]1cccc(C(=O)Nc2ccccc2)c1)c1ccc([N+](=O)[O-])cc1 was read as HSP90 refold inh 4, NALP1 inh 0, HSF1 inh 60, p-CIP stab down -5 and HSF1 activator 132*.
Screening N#Cc1ccccc1NC(=O)COc1ccc2c(c1)OCO2 returned HSP90 refold inh 4, NALP1 inh 26, HSF1 inh 41, p-CIP stab down 3 and HSF1 activator 88*.
Screening COC(c1ccccc1)c1nnc(CCC(=O)N(C)CCc2ccccc2)o1 (stereo not drawn) returned HSP90 refold inh 0, NALP1 inh 30*, HSF1 inh -23, Hsp70 act 0, p-CIP stab down -14 and HSF1 activator -34.
CC1CCN(c2ccc(NC(=O)c3ccc([N+](=O)[O-])o3)cc2)CC1 was read as HSF1 inh 95 and HSF1 activator 98*.
Screening c1cc(-c2cn(C[C@H]3CC[C@@H]([C@@H]4CC[C@H](Cn5cc(-c6ccsc6)nn5)O4)O3)nn2)cs1 returned HSP90 refold inh -2, NALP1 inh 9, HSF1 inh 5, p-CIP stab down -2 and HSF1 activator 8.
Screening COCCn1c(SC(C)C(=O)Nc2ccc(Cl)cn2)nnc1-c1ccncc1 (stereo not drawn) returned HSP90 refold inh 6, NALP1 inh -4, HSF1 inh -8, Hsp70 act 0, p-CIP stab down -10 and HSF1 activator 1.
`O=C(c1ccc(-c2nnc(Nc3cccc(Cl)c3)c3ccccc23)cc1)N1C[C@H]2C[C@H](C1)c1cccc(=O)n1C2` gave HSP90 refold inh 3, NALP1 inh 0, HSF1 inh 1, Hsp70 act 0, p-CIP stab down 6 and HSF1 activator 25.
Screening CCOC(=O)c1ccc(N2C(=O)CC(N3CCC(Nc4ccc(F)cc4)CC3)C2=O)cc1 (stereo not drawn) returned HSP90 refold inh 7, NALP1 inh -3, HSF1 inh 23, Hsp70 act 0, p-CIP stab down -1 and HSF1 activator 58*.
